{"source": "PubChem BioAssay (Tox21)", "note": "Inconclusive results are not listed. A call without a number means that no potency is given here. Unmarked numbers belong to inactive results. Activity calls are given as the source filed them. Calls follow the shape of the dose curve; as a rule, active = well fitted cell-killing curve with a large enough effect in the repeat runs; inconclusive = weak or mixed curves, or effect the other way; inactive = no such curve, though single readings can be large or run the other way. Potency is read from the fitted curve at half-maximal effect.", "data": [{"experiment": "qHTS assay to identify small molecule antagonists of the sonic hedgehog signaling (Shh) pathway - cell viability counter screen (AID 1259367); also: nearly all actives have a fitted effect of over 55% in size", "settings": "NIH/3T3 Gli1-Luc viability, CellTiter-Fluor, 24 h; series mostly up to 92.4 µM", "source_text": "National Center for Advancing Translational Sciences [NCATS]\nNIH Chemical Genomics Center [NCGC]\nU.S. Environmental Protection Agency [EPA]\nNational Institutes of Environmental Health Sciences [NIEHS]\nNational Toxicology Program [NTP]\nU.S. Food and Drug Administration [FDA]\nThe sonic hedgehog (Shh) pathway is essential for normal embryonic development. Dysregulation of the Shh pathway can cause severe developmental defects in organs. Therefore chemicals that interfere with the pathway are potential developmental toxicants. A cell line designated 3T3Gli1-Luc (DMB/OARSA/CFSAN/FDA, Laurel, MD), a NIH/3T3 derived clone containing stably integrated Gli1-Luc reporter is used to detect chemical interference of the Shh pathway, by changes in the expression of the firefly Luc gene under the control of the Gli1 transcriptional response element. This cell line was used to screen Tox21 libraries for identifying and prioritizing the potential developmental toxicants that interfere Shh pathway. Conditioned medium-stimulated mode was used to screen for chemicals inhibiting Shh signaling. The cytotoxicity of the compounds was tested in parallel by measuring the cell viability using CellTiter-Fluor assay system (Promega, Madison, WI) in the same wells.\nTox21 Assay Protocol Summary:\n3T3 Gli1-Luc cells were dispensed at 2,000 per well in 5uL of culture medium into white solid bottom 1536-well plates (Greiner Bio-One, Monroe, NC) using a Multidrop Combi (Thermo Scientific, Waltham, MA) dispenser. The assay plates were incubated at 37 C and 5% CO2 for 4hr, and then 23nL of compounds dissolved in DMSO and positive control were transferred using a Pintool station (Wako, San Diego, CA). The compound transfer was followed by the addition of 1ul conditioned medium or assay buffer using two separate tips of Flying Reagent Dispenser (FRD, Aurora Discovery, San Diego, CA). The assay plates were incubated at 37C and 5% CO2 for 24hr. For viability read, after 23hr of compound treatment, 1uL of CellTiter-Fluor reagent (Promega Corporation, Madison, WI) was added to each well of the assay plates using Flying Reagent Dispenser (FRD, Aurora Discovery, San Diego, CA) and incubated the assay plates at 37C for 1hr. The fluorescence signal was quantified using a ViewLux plate reader (Perkin Elmer, Shelton, CT).", "values": [{"smiles": "CCc1ccc(C)nc1", "Potency": "inactive"}, {"smiles": "CCNc1nc(NC(C)CC)nc(OC)n1", "note": "(stereo not given)", "Potency": "inactive"}, {"smiles": "CCN1CCN(c2cc(-c3ccc(F)cc3)c3c(n2)CCCCCC3)CC1", "viability change, negative = cytotoxic": "-5.57% [at 19 µM]"}, {"smiles": "CCCCCCOc1cc(C)c(O)c(C)c1C", "Potency": "61.9 µM (active)"}, {"smiles": "O=C(c1ccccc1)c1cc(Cl)ccc1O", "Potency": "inactive"}, {"smiles": "C[C@@H]1CC[C@H]2C(C)(C)[C@H]3C[C@@]12CC[C@@]3(C)O", "Potency": "inactive"}, {"smiles": "CC(C)(c1cc(Br)c(O)c(Br)c1)c1cc(Br)c(O)c(Br)c1", "Potency": "inactive"}, {"smiles": "Cc1ccc(N)cc1O", "Potency": "inactive"}, {"smiles": "C=CC(=O)OCCOCC(CC)(COCCOC(=O)C=C)COCCOC(=O)C=C", "Potency": "7.14 µM (active)"}, {"smiles": "CC[N+](CC)(CC)Cc1ccccc1", "Potency": "inactive"}, {"smiles": "CCOC(=O)COc1ccc(C)cc1", "Potency": "inactive"}, {"smiles": "CCCCCCCC/C=C\\CCCCCCCC(=O)N(C)CC(=O)O", "Potency": "inactive"}, {"smiles": "CCCCCCCCCC(=O)N(C)C", "Potency": "inactive"}, {"smiles": "O=C(O)CCn1c2c(c3ccccc31)C[C@H](NS(=O)(=O)c1ccc(F)cc1)CC2", "Potency": "inactive"}, {"smiles": "CCCCCCCCCCCCCCCCCO", "viability change, negative = cytotoxic": "5.3% [at 19 µM]"}, {"smiles": "CCCCCCCCCCc1ccccc1", "Potency": "inactive"}, {"smiles": "CCOCN(C(=O)CS(=O)(=O)O)c1c(C)cccc1CC", "Potency": "inactive"}, {"smiles": "O=C1c2c(O)ccc(O)c2C(=O)c2c(NCCNCCO)ccc(NCCNCCO)c21", "Potency": "23.7 µM (active)"}, {"smiles": "CC1=CP(=O)(c2ccccc2)CC1", "note": "(stereo not given)", "Potency": "inactive"}, {"smiles": "CCCCCCCCCCCCCOP(=O)(O)O", "Potency": "inactive"}, {"smiles": "CC=O", "Potency": "28.6 µM (active)"}, {"smiles": "O=C(O)CC(=O)O", "Potency": "inactive"}, {"smiles": "CCCCN(C)C", "Potency": "inactive"}, {"smiles": "CCN(CC)CCOC(=O)C1(C2CCCCC2)CCCCC1", "Potency": "inactive"}, {"smiles": "CCN(CC)CCSC(=O)C(c1ccccc1)c1ccccc1", "Potency": "inactive"}, {"smiles": "C=CC/C=C/C/C=C/C/C=C/C", "Potency": "inactive"}, {"smiles": "COC(=O)[C@]1(C)CCC[C@@]2(C)[C@H]1CC=C1C=C(C(C)C)CC[C@@H]12", "Potency": "inactive"}, {"smiles": "CC(C)=CCCC(C)CCOC(=O)C(C)C", "note": "(stereo not given)", "Potency": "inactive"}, {"smiles": "ClC/C=C\\CCl", "Potency": "inactive"}, {"smiles": "NC(=O)c1ccccc1N", "Potency": "inactive"}, {"smiles": "O=C(Oc1ccccc1)c1cccc(C(=O)Oc2ccccc2)c1", "Potency": "inactive"}, {"smiles": "CC1CCCNC1", "note": "(stereo not given)", "Potency": "42.4 µM (active)"}, {"smiles": "Cc1c(C(=O)O)cccc1[N+](=O)[O-]", "Potency": "55.4 µM (active)"}, {"smiles": "O=C(O)CCCCCCC(=O)O", "Potency": "inactive"}, {"smiles": "O=c1cccc[nH]1", "Potency": "inactive"}, {"smiles": "c1ccc(Nc2cccc3ccccc23)cc1", "Potency": "inactive"}, {"smiles": "CCOC(=O)N1CCC(=C2c3ccc(Cl)cc3CCc3cccnc32)CC1", "Potency": "inactive"}, {"smiles": "SCCCCCCCCS", "Potency": "inactive"}, {"smiles": "C[Si](C)O[Si](C)C", "Potency": "inactive"}, {"smiles": "CC(=O)Oc1ccc(C2(c3ccc(OC(C)=O)cc3)C(=O)Nc3ccccc32)cc1", "Potency": "inactive"}]}]}
